D1 mod – allosterically modulates the human D1 dopamine receptor; HEK293 D1, CRE-luciferase, dopamine EC30 potentiation; actives deviate in either direction; B-score at 10 µM; 5.9% of 58,000 active; P21728;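 active = luminescence count or its row- and column-corrected plate score outside the 99.7% band of the plate's sample wells, on either side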
ROCK2 blocker – blocks human Rho kinase 2 activity; O75116; purified ROCK2, Kinase-Glo ATP depletion luminescence; inhibition, % at 6 µM; 0.35% of 60,000 active;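 active = inhibition above the screen-wide mean inhibition plus 3 SD, cut at about 18% in these data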;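 also: plate controls were DMSO wells for no effect and Y-27632 control wells after no-enzyme background subtraction for full effect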
hDAT+cocaine – human DAT dopamine uptake with cocaine, either direction | Q01959 | B-score at 10 µM | 1.3% of 110,000 active | LLC-PK1 hDAT cells, [14C]-dopamine uptake with cocaine IC80; actives deviate in either direction;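 active = Z score or B-score, a plate-position-corrected score, falls beyond the plate's 99.7% confidence bounds, in either direction; inactive = both scores lie inside the 99.7% bounds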;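 also: scored against the spread of the other compound wells on the same plate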
Target sequence (Q01959 whole entry, looked up): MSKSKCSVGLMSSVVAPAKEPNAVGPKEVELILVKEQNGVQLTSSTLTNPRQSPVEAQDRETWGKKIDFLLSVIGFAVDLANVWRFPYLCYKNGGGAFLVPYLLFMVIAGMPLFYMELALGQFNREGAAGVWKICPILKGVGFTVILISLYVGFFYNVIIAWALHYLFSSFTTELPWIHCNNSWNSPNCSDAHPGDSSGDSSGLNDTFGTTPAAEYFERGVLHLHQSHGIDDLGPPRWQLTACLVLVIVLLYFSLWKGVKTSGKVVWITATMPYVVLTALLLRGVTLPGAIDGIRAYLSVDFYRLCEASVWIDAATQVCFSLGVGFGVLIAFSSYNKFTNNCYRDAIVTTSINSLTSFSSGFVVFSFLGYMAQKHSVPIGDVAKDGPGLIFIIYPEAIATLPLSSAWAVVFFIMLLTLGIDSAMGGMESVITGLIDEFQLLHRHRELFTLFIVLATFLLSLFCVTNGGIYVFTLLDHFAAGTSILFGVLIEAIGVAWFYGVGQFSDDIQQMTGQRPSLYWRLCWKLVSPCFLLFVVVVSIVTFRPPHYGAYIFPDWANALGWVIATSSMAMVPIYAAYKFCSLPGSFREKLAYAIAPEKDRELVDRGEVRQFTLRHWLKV
PKA inh – blocks human protein kinase A activity; AID 524; P17612; 0.1% of 65,000 active; inhibition, % at 6 µM; PKA Kemptide phosphorylation, Kinase-Glo ATP luminescence;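 active = inhibition above the screen-wide mean inhibition plus 3 SD, cut at about 21% in these data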
* marks the source's active call; other numbers are inactive results; · = no result shown. This excerpt belongs to a sample that is enriched for hits.

SMILES	D1 mod	ROCK2 blocker	hDAT+cocaine	PKA inh
COc1ccccc1NC(=O)CN1CCN(CC(=O)Nc2ccc3c(c2)OCCO3)CC1	0.059	9	3.1*	12
Cn1c(=O)n(C)c2cc(S(=O)(=O)N3CCOCC3)ccc21	0.78	1	-1.2	1
COc1cccc(NC(=O)C2CCCN2C(=O)Nc2cccc(F)c2)c1 (stereo not given)	-0.055	3	0.36	10
CCOC(=O)C(=CNc1ccccc1C)C(=O)OCC	·	·	0.8	·
Cc1ccc(C)c(S(=O)(=O)NCc2ccc(C(=O)N3CCC(Cc4ccccc4)CC3)cc2)c1	·	·	3.5*	·
C/C(=N\NC(=S)NC(C)C)c1ccc(-n2ccnc2)cc1	·	·	0.22	·
O=C(CCS(=O)(=O)c1ccc(Cl)cc1)N1CCN(S(=O)(=O)c2cccs2)CC1	-0.48	6	·	7
COc1cc(C2N(c3ccccn3)C(=O)C3CCCN32)cc(OC)c1OC (stereo not given)	-0.37	6	-7.9*	5
N#Cc1sc2nc3c(c(-c4cccnc4)c2c1N)CCC3	5.2*	4	-1.4	-2
CCCCOc1ccc(C(=O)Nc2cccc(C)n2)cc1	-2.6	-4	·	-3
COc1ccc(-c2[nH]ncc2/C=C(/C#N)C(=O)NC2CCCCCC2)cc1	·	·	2.8*	·
CCOc1ccccc1C(=O)Nc1cccc(-c2nnc(-c3ccccc3)o2)c1	·	·	-0.47	·
CC(C)N(C=O)C1(C(=O)NC2CCCCC2)CCCCC1	-3.3*	3	0.93	12
COc1ccc(N(CC(=O)O)S(=O)(=O)c2ccc(OC)c(OC)c2)cc1	-1.2	·	-0.41	·
CC(c1c(O)c2ccccc2[nH]c1=O)C1(C)CCC(O)C(C)(C)O1 (stereo not given)	·	·	0.3	·
N#Cc1cc2c(nc1SCC(=O)N1CCCCC1)CCCC2	0.95	-1	0.14	-4
CCOC(=O)N1CCN(C(=O)c2oc3ccc(S(=O)(=O)N4CCCCC4)cc3c2C)CC1	1.1	0	3*	-7
CCO[C@@H]1OC(C(=O)N2CCN(Cc3ccc4c(c3)OCO4)CC2)=C[C@H](c2cn(C(C)=O)c3ccccc23)[C@H]1CCCO	·	·	2.1*	·
COc1ccc(C(=O)NCCCc2nc3ccccc3n2Cc2cc(C)ccc2C)cc1OC	·	·	-0.07	·
Nc1ccc2nc(-c3ccc(N)c(Cl)c3)[nH]c2c1	·	·	0.017	·
Cc1ccc(C(C(=O)NCc2ccco2)N(CCc2ccccc2)C(=O)Cn2nnc3ccccc32)o1 (stereo not given)	-4.3*	3	·	-5
CC1CCN(C(=O)c2ccc(CSc3nc4ccncc4n3Cc3ccc(F)cc3)cc2)CC1	·	·	3.5*	·
CC1(C)Oc2ccc(C(=O)NC3CCCC3)cc2N(CC(=O)NC2CCCCC2)C1=O	-0.27	2	-0.19	9
CCn1c2ccccc2c2nnc(SCC(=O)NC(C(=O)OC)C(C)C)nc21 (stereo not given)	3.7*	6	·	13
CCOc1cc(C(=O)Nc2cc(C)ccn2)cc(OCC)c1OCC	-1.5	3	3*	5
SMILES	D1 mod	ROCK2 blocker	hDAT+cocaine	PKA inh
COc1ccccc1NC(=O)N(Cc1ccco1)Cc1cc2cc(C)cc(C)c2[nH]c1=O	2.5	4	2.2	11
Cc1cccnc1Nc1nc(-c2ccc(O)cc2)cs1	·	·	4.6*	·
CCc1ccc(CNC(=O)c2cc3c(C)nc4ccccc4c3o2)cc1	·	·	-1.7	·
O=C(NCc1nc2ncc(Br)cc2[nH]1)c1ccccc1	-0.96	-4	-7.3*	0
CC(=O)Nc1ccc(S(=O)(=O)c2ccc(N)cc2)cc1	0.22	4	2*	2
Cn1ncc(C#N)c1NC(=O)c1cc(-c2ccccc2Cl)on1	·	·	0.08	·
CCCCNC(=O)c1sc2ncnc(N3CCc4ccccc4C3)c2c1C	·	·	4.2*	·
c1ccc(OCCCc2nc(-c3ccccn3)no2)cc1	0.43	11	1.7	9
COCCNC(=O)C1CCC(Cn2c(=S)[nH]c3ccccc3c2=O)CC1 (stereo not given)	1.1	-2	-7.6*	-1
COc1cccc(C2CC(c3ccccc3OC)n3nc(N)nc3N2)c1 (stereo not given)	1.3	2	1.3	5
Cc1cc2ncn(C(=O)c3c(-c4c(Cl)cccc4Cl)noc3C)c2cc1C	-0.98	6	0.15	0
Cc1ccc(-c2cc3nc(C)cc(NCc4ccco4)n3n2)cc1	-1.9	7	-3.9*	10
CC(C)(C)c1ccc(-c2noc(CCC(N)=O)n2)cc1	-3.5*	7	1.4	10
CCOC(=O)C(=CNc1cc(C)nn1-c1ccccc1)C(=O)OCC	·	·	2.2*	·

Bioassay records: PubChem, several laboratories
